# Bioassay records deposited in PubChem BioAssay by several laboratories.
# Sampled rows, rich in hits. Any-hit rate of the full collection: about 27%.
# CYP2C9 inhib = inhibitors of human CYP2C9 | hit rate 20% among 96,000 | P11712 | inhibition, % at 5 µM | CYP2C9 Supersomes, luciferin-H conversion, luminescence;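 active means blocking of liver enzyme CYP2C9 beyond about 50% at 5 µM, limit read from the data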
# Cav3 T inh = blocks human Cav3.2 T-type calcium channel; O95180; Cav3.2-expressing cells, Fluo-4 calcium fluorescence FDSS; hits give low values; B-score at 10 µM; hit rate 4% among 100,000;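 active means single-dose well whose peak fluorescence ratio is a statistical outlier from its plate by either plate-standardised score or position-corrected B-score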
# CYP2C19 inhib = inhibitors of human CYP2C19 | hit rate 21% among 96,000 | P33261 | CYP2C19 Supersomes, luciferin-H EGE luminescence, 30 min | inhibition, % at 5 µM;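 active means CYP2C19 inhibition above a set limit at 5 µM in the primary screen, cut at about 50% in these data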;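 further: plate controls were negative control wells for no effect and 2.5 mM tranylcypromine positive control for full effect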
# CYP2C19 act = activators of human cytochrome P450 2C19. recombinant CYP2C19, luciferin-H EGE luminescence; hits give high values; 0 = fully inhibited enzyme, 1 = untreated enzyme. P33261. activation factor at 5 µM. 96,000 tested, under 10 active;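 active means activation factor of at least 2 at 5 µM in the primary screen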;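 further: 0 = wells with 2.5 mM tranylcypromine and 1 = vehicle-only wells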
# CYP2C9 act = increases human cytochrome P450 2C9 activity; P11712; recombinant CYP2C9, luciferin-H conversion, luminescence; hits give high values; factor 1 = untreated enzyme, 0 = blocked; activation factor at 5 µM; hit rate 1.4% among 96,000; AID 1024;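 active means activation factor of 2 or more for CYP2C9 at a 5 µM dose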;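 further: 0 = sulfaphenazole-blocked wells and 1 = vehicle-only wells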
# Numbers without * were called inactive; / = not tested or not shown.
SMILES,CYP2C9 inhib,Cav3 T inh,CYP2C19 inhib,CYP2C19 act,CYP2C9 act
CCC(=O)N1CCc2cc(OC)c(OC)cc2C1COc1ccc(C(=O)OC)cc1 (stereo unspecified),32.7,-1.46,59.8*,0.4,0.7
C#CCOC(=O)CCC(=O)NCCc1ccccc1,26.3,-0.431,67.3*,0.3,0.7
COc1ccc(C2C(Oc3ccccc3C)C(=O)N2Cc2ccc(F)cc2)cc1OC (stereo unspecified),75.5*,-4.66*,90.2*,0.1,0.2
CC1(c2ccccc2)NC(=S)N2C1NC(=S)N2c1ccccc1 (stereo unspecified),33.3,-0.53,70.0*,0.3,0.7
CCn1c(CC(=O)Nc2cccc(OC)c2)nnc1SCC(=O)N1CCN(c2ccccc2)CC1,59.4*,-0.123,41.9,0.6,0.4
O=C(COC(=O)CSc1nnc(-c2ccc(Cl)cc2)o1)NCc1ccc2c(c1)OCO2,-20.7,-0.394,-3.9,1,1.2
Nc1nnc(CC(=O)NCc2ccccc2)s1,-3.8,0.516,6.3,0.9,1
O=C(CC1Nc2ccccc2NC1=O)c1ccccc1 (stereo unspecified),0.4,-0.954,1.8,1,1
CCCCOC(=O)Cn1c2ccc(OC)cc2c2nc3ccccc3nc21,20.4,/,-8.4,1.1,0.8
C=CCn1c(SC2CCOC2=O)nc2scc(C3CC3)c2c1=O (stereo unspecified),77.3*,0.233,82.9*,0.2,0.2
CC(=O)NCCc1ccc(S(=O)(=O)N2CCCC2)cc1,8.2,-0.0908,16.6,0.8,0.9
COc1ccc(C2CC(c3ccccc3)n3nc(NC(=O)c4cccs4)nc3N2)cc1 (stereo unspecified),53.4*,/,18.2,0.8,0.5
Cc1cc(C(=O)COC(=O)CN(C)S(=O)(=O)c2ccc(Cl)cc2)c(C)n1Cc1cccs1,-6.7,-0.0925,73.7*,0.3,1.1
C#Cc1ccc([C@@H]2C=C(C(=O)O)O[C@H](OCC)[C@H]2CCCO)cc1,/,1.07,/,/,/
C=C1CCN([C@@H](CC(C)C)C(=O)Nc2nc3ccc(Cl)cc3s2)S(=O)(=O)c2ccccc21,/,-0.508,/,/,/
O=C(NC1CCCCCC1)C1CCCN1S(=O)(=O)c1cccc2cccnc12 (stereo unspecified),-5.2,-0.0393,75.4*,0.2,1.1
COc1ccc(Oc2coc3c(CN4CCOCC4)c(O)ccc3c2=O)cc1,-5.2,0.000119,6.0,0.9,1.1
CC(C)Cc1cc(C(=O)Nc2c(F)cc(F)cc2Br)no1,1.5,-0.423,68.4*,0.3,1
Cc1ccc(C)c(Cn2cnc3c(cnn3C(C)(C)C)c2=O)c1,35.2,-4.81*,96.8*,0,0.6
Cc1cc(C)c2oc(=O)cc(CN3CCN(Cc4ccc5c(c4)OCO5)CC3)c2c1,8.9,/,31.0,0.7,0.9
O=c1cc(CSc2ccc(S(=O)(=O)N3CCCCC3)cn2)nc2sccn12,79.7*,1.47,65.9*,0.3,0.2
Cc1onc(-c2ccccc2Cl)c1C(=O)N1CCc2ccccc21,33.6,-0.246,69.3*,0.3,0.7
O=C(NC1CCCCC1)C(c1ccccn1)N(C(=O)Cc1cccs1)c1ccc(Cl)cc1 (stereo unspecified),48.5,/,36.1,0.6,0.5
COc1ccc(CCN=CC2=C(O)CCCC2=O)cc1OC,-11.6,0.152,-10.1,1.1,1.1
O=C(c1ccccc1)N1CCN(CC#CC2(O)CCCCC2)CC1,-16.8,0.168,-9.5,1.1,1.2
SMILES,CYP2C9 inhib,Cav3 T inh,CYP2C19 inhib,CYP2C19 act,CYP2C9 act
O=C(NC1CCCCC1)C(c1ccc2ncccc2c1)N(Cc1ccc2c(c1)OCO2)C(=O)c1cccs1 (stereo unspecified),54.3*,-2.13,47.3,0.5,0.5
CNC(=S)NNC(=O)c1cccn(Cc2cccc(Cl)c2)c1=O,-1.2,0.135,2.8,1,1
C/C(O)=C(/C#N)c1nc2ccccc2[nH]1,-5.2,0.108,-2.6,1,1.1
COC(=O)c1ccc(Oc2c(C)oc3c(CN4CCN(C)CC4)c(O)ccc3c2=O)cc1,3.5,-2.41,5.9,0.9,1
C=C(C)Cn1c(=S)[nH]c2ccccc2c1=O,-1.6,-0.121,34.0,0.7,1
COc1ccc(-c2cnc3nc[nH]c(=O)c3n2)cc1,/,0.00621,/,/,/
O=C(NCc1ccncc1)Nc1ccccc1,33.5,-0.571,53.7*,0.5,0.7
O=C(c1ccco1)N1CCN(C(c2cccs2)c2nnnn2C2CCCC2)CC1 (stereo unspecified),68.0*,0.157,54.7*,0.5,0.3
Cc1ccc(NC(=O)C(Cc2ccccc2)N2C(=O)C3C4CCC(C4)C3C2=O)cc1Cl (stereo unspecified),-11.3,-5.85*,7.8,0.9,1.1
Cc1cccc(NC(=O)c2nc(-c3ccccc3)n(-c3ccccc3)n2)c1C,31.7,-6.63*,20.2,0.8,0.7
CC(C)CC(OC(=O)c1nsc(Cl)c1Cl)C(=O)NCc1cccs1 (stereo unspecified),/,0.528,/,/,/
CCN(CC)CCCN1C(=O)C(=O)/C(=C(/O)c2ccc3c(c2)OCCO3)C1c1ccc(C)o1 (stereo unspecified),-0.7,/,4.5,1,1
CCCn1c(SCC(=O)Nc2nccs2)nnc1-c1cccnc1,-1.3,0.494,59.0*,0.4,1
Cc1cc(N2CCOCC2)c(F)cc1C(=O)c1ccccc1,13.1,-0.844,59.0*,0.4,0.9
CCN(CC)c1cc(C)c2cc(NC(=O)CNC(C)=O)ccc2n1,14.0,0.832,-1.5,1,0.9
Cc1ccc(S(=O)(=O)c2c(N)n(Cc3ccco3)c3nc4ccccc4nc23)cc1,68.6*,-4.21,36.4,0.6,0.3
Cc1cccc(OCC(O)Cn2c(NCc3cccnc3)nc3c2c(=O)[nH]c(=O)n3C)c1 (stereo unspecified),25.2,0.971,3.5,1,0.7
COc1ccc(-n2c(SC3CCOC3=O)nc3ccccc3c2=O)cc1OC (stereo unspecified),69.2*,0.114,40.2,0.6,0.3
CON1C(=O)C(=O)N(OC)C(C)(C)C1C (stereo unspecified),3.2,-2.74,0.9,1,1
CC(C)n1c(NCCc2ccccc2)nc2c1c(=O)n(C)c(=O)n2C,/,-0.686,/,/,/
CCOC(=O)c1cc(CC)sc1NC(=O)COC,84.3*,-0.0183,24.6,0.8,0.2
Cc1cc(C)n(-c2ccc(Cl)c(C(=O)OCC(=O)N3CCCCC3C)n2)n1 (stereo unspecified),42.6,-0.57,34.7,0.7,0.6
CC12C(=O)N(c3nccs3)C(=O)C1C1C=CC2C1 (stereo unspecified),2.6,-1.7,64.9*,0.4,1
CCO[C@H]1OC(C(=O)N2CCOCC2)=C[C@@H](c2coc3ccccc3c2=O)[C@@H]1CCCO,/,-0.0457,/,/,/
CC(C)(C)OC(=O)CNC(=O)c1nc[nH]c1C(=O)NCC(=O)OC(C)(C)C,/,0.982,/,/,/
SMILES,CYP2C9 inhib,Cav3 T inh,CYP2C19 inhib,CYP2C19 act,CYP2C9 act
Cc1ccc(S(=O)(=O)N2CN(Cc3ccco3)c3nc4ccccc4nc32)cc1,90.0*,-1.39,75.5*,0.2,0.1
O=C(Nc1nc2ccccc2[nH]1)c1ccccc1,17.8,0.633,41.7,0.6,0.8
Cc1nc(-c2ccccc2)sc1-c1nc(-c2cccs2)ncc1S(=O)(=O)c1ccccc1,62.2*,-4.79*,17.2,0.8,0.4
CC1=C(C(=O)NCc2ccccn2)C2(CCC(C)CC2)OC1=O (stereo unspecified),11.9,/,76.7*,0.2,0.9
Cc1cc(OCc2nn[nH]n2)c2c(C)c(CC(=O)O)c(=O)oc2c1,6.4,1.04,0.1,1,0.9
Cc1ccccc1OCC(=O)Nc1ccccc1N1CCCCC1,4.4,-1.54,16.6,0.8,1
Cn1nc(C(F)(F)F)c(C(=O)Nc2ccc(F)cc2F)c1Sc1ccc(Cl)cc1,24.3,-0.412,61.2*,0.4,0.8
Nc1c(C(=O)c2ccccc2)sc(Nc2ccccc2)c1S(=O)(=O)c1ccccc1,/,-3.81*,/,/,/
